Shown are actives, neighbours in structure and some others; about 12% of the full set was active somewhere.
PLK1 PBD block = inhibitors of human PLK1 polo-box domain binding. P53350. Plk1 PBD binding of FITC phosphopeptide, fluorescence polarization. Potency, µM, inactives show max response, negative = inhibition, actives largely listed as inhibitors. 360,000 compounds, 2.8% hits. AID 720504; also: potency is read from the fitted curve at half-maximal effect; series mostly up to about 57 µM; % is scaled to controls: 0 for no effect and ±100 for the full control effect; nearly all actives have a fitted effect of over 65% in size
G9a inh = blocks human histone lysine methyltransferase G9a | Q96KQ7 | G9a H3K9 monomethylation, AlphaScreen, 2 h | Potency, µM (doses to about 102 µM), for inactives: top-dose activity, negative = inhibition, usual class: inhibitors | 350,000 compounds, 8.8% hits | AID 504332; also: potency is read from the fitted curve at half-maximal effect; % is scaled to controls: 0 for no effect and ±100 for the full control effect; nearly all actives have a fitted effect of over 75% in size
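Readings reflect AlphaScreen signal from monomethyl-H3K9 antibody detection. HMT at 20 nM; substrate b-H3K9 500 nM; cofactor SAM 20 uM; 2 h RT reaction; compounds tested as titrations in qHTS with 15 min preincubation.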
HP1b chromo inh = blocks HP1-beta chromodomain binding to methylated histone tails; P83916; AlphaScreen HP1-beta / biotin-H3K9me3 peptide binding; 390,000 compounds, 0.56% hits; Potency, µM (top dose mostly 114 µM), for inactives: top-dose activity change, negative = inhibition, actives largely listed as inhibitors; also: potency is read from the fitted curve at half-maximal effect; nearly all actives have a fitted effect of over 70% in size
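HP1-beta protein (50 nM final) preincubated 30 min at room temperature with biotinylated H3(1-18)K9me3 peptide (50 nM) in PBS pH 7.4, 0.01% Tween-20, then compound added for 30 min. AlphaScreen streptavidin donor/nickel chelate acceptor beads (10 ug/mL final), 30 min dark, luminescence read.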
PI5P4Ka inh = blocks human PI5P4K alpha kinase activity; P48426; PI5P4Kalpha enzyme, ADP-Glo luminescence, 60 min; active compounds read low; max response, %; 330,000 compounds, 1.2% hits; AID 652105; active = max response of -50% or lower; inconclusive = between -30% and -50%; inactive = -30% or higher; also: value at the top dose of about 77 µM; % is scaled to controls: 0 for no effect and ±100 for the full control effect
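qHTS, 1536-well: enzyme/substrate mix, compound by pin tool, 5 microM ATP final; RT 60 min; ADP-Glo reagents 1 (45 min) then 2 (30 min); luminescence.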
BAZ2B block = inhibitors of human BAZ2B bromodomain | 360,000 compounds, 4.4% hits | AlphaScreen BAZ2B-H3K14Ac peptide displacement | Potency, µM (series often up to 114 µM), for the others: at the top dose activity change, negative = inhibition, usual class: inhibitors | Q9UIF8; also: potency is read from the fitted curve at half-maximal effect; % is scaled to controls: 0 for no effect and ±100 for the full control effect; nearly all actives have a fitted effect of over 60% in size
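BAZ2B (50 nM) with biotin-H3(5-23)K14Ac peptide (50 nM) in PBS pH 7.4, 0.01% Tween-20, preformed 30 min, then compound 30 min at room temperature; top concentration 110uM. AlphaScreen streptavidin donor/nickel chelate acceptor beads (10 ug/mL final), 20 min dark, signal read.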
JMJD2A Tudor = JMJD2A Tudor domain (human) inhibition; O75164; AlphaScreen JMJD2A-Tudor / H3K4me3 peptide binding; Potency, µM (highest dose often 114 µM), inactives show at the top dose activity change, negative = inhibition, actives largely listed as inhibitors; 390,000 compounds, 4.4% hits; AID 504339; also: potency is read from the fitted curve at half-maximal effect; % is scaled to controls: 0 for no effect and ±100 for the full control effect; nearly all actives have a fitted effect of over 50% in size
Target sequence (O75164 whole entry, looked up, the tested form may be a part): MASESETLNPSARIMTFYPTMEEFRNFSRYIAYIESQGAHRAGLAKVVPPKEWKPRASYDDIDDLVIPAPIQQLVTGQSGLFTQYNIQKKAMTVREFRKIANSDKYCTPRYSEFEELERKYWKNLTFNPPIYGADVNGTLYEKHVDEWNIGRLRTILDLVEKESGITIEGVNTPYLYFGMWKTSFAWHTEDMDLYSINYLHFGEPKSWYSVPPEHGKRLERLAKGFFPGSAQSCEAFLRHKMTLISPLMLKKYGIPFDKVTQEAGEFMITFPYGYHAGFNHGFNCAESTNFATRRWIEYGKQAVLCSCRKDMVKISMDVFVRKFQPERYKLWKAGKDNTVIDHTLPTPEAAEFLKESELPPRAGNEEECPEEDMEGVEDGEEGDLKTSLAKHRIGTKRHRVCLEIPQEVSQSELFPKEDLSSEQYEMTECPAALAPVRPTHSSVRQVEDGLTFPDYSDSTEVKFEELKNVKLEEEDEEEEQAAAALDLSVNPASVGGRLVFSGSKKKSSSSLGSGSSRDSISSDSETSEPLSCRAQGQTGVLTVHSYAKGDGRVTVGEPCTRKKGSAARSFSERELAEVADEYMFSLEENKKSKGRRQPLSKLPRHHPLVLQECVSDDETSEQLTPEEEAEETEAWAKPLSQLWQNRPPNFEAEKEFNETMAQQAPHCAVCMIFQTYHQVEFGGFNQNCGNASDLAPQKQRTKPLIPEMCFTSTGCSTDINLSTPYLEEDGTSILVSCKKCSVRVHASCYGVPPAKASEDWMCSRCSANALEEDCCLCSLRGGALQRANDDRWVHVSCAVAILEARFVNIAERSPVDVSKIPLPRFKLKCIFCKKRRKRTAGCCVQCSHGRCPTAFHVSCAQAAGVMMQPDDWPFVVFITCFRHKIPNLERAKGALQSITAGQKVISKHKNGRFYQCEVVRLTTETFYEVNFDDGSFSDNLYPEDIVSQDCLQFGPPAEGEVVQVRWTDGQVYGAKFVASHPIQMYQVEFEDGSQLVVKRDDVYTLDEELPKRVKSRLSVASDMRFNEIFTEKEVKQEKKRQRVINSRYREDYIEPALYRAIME
* marks the source's active call; other numbers are inactive results; ? = inconclusive; · = no result given; [ ] = remark or other dose. Unless noted, calls follow the shape of the dose curve; as a rule, active = well fitted curve in the direction sought with a large enough effect; inconclusive = small, poorly fitted or top-dose-only effect, or another doubt; inactive = no such curve, though single readings can be large; an effect the other way counts as inactive or inconclusive.

SMILES | PLK1 PBD block | G9a inh | HP1b chromo inh | PI5P4Ka inh | BAZ2B block | JMJD2A Tudor
O=C(OCn1ncc(Br)c(Br)c1=O)c1ccc(F)cc1 | 9.47µM* | -25.3%[12.7 µM] | 32.2% | -10.6 | 0.3% | -9.6%
CCOc1ccc(-c2nonc2NC(=O)COc2ccccc2)cc1 | · | -26.7%[59 µM] | 30.7% | · | 6.7% | -10.9%
COc1cc(/C=N/NC(=O)c2ccc(F)cc2)ccc1OC(=O)c1ccco1 | -10.5% | -3.6%[59 µM] | 12.2% | -17.4 | 0.0% | -18.3%
CC1CN(c2nnc(-c3ccccc3)c3ccccc23)CC(C)O1 (stereo not drawn) | 21.2µM* | 3.0% | -13.3% | 0.5 | -3.7% | ?
CCCC(=O)c1ccc(N2CCC(C)CC2)c(F)c1 | 23.8µM* | 84.3% | 61.7% | -1.3 | 76.1% | 82.1%
C1CCC(NC(=NC2C3CC4CC(C3)CC2C4)N2CCOCC2)CC1 (stereo not drawn) | · | 25.1%[59 µM] | · | · | · | ·
COc1ccccc1CNC(=O)CCCCn1c(=O)c2ccccc2n(Cc2ccccc2C)c1=O | · | -21.3%[59 µM] | 17.1% | · | ? | 2.7%
CCOC(=O)C(C(=O)OCC)c1cc(Br)c2noc3c2c1C(=O)c1ccccc1-3 | 1.89µM* | 2.51µM* | ? | -5.8 | 7.94µM* | 50.1µM*
COc1ccc(C2=Nn3c(nnc3-c3ccc(OC)cc3OC)SC2)c(OC)c1 | · | · | · | · | · | -24.8%
CCCS(=O)(=O)NC(=O)C1(C)CCN(C(=O)c2ccccc2OC)C1 (stereo not drawn) | -8.3% | · | · | -1.8 | · | ·
CCCNC(=S)NCCN1CCCCC1 | -20.5% | 8.91µM* | -26.9% | -0.5 | ? | 39.8µM*
O=C1CC(N(O)C2CC(=O)N(Cc3ccccc3)C2=O)C(=O)N1Cc1ccccc1 (stereo not drawn) | 23.8µM* | · | -24.9% | -12.7 | 2.5% | -23.6%[57.1 µM]
Cc1ccc(C)c(CN2C(=O)c3ccccc3S(=O)(=O)c3ccc(C(=O)N4CCOCC4)cc32)c1 | · | 10.9%[59 µM] | 15.9% | · | 5.7% | -21.2%
CC(C)[C@@H]1Cc2[nH][nH]c(=O)c2[C@H](c2ccc(F)cc2)O1 | 23.8µM* | · | · | -4.3 | · | ·
CCOc1ccc2nc(SC3CC(=O)N(c4ccc(C)cc4)C3=O)sc2c1 (stereo not drawn) | -11.2% | -8.3%[2.33 µM] | 44.4% | · | -2.2% | -9.6%
CC(=O)NCCC(=O)Nc1cc(S(=O)(=O)N2CCOCC2)ccc1Oc1ccccc1 | -1.0% | 2.5% | 29.6% | 7.1 | -15.7% | 3.1%
Cc1cc(C)cc(NC(=S)N2C3CCCC2CC(NC(=O)C2CC2)C3)c1 (stereo not drawn) | -8.6% | 11.0% | 6.6% | -7.6 | -11.8% | -4.2%
CCc1nn(CC(=O)Nc2c(C)cc(C)cc2C)c(=O)c2cc3sccc3n12 | · | ? | 18.6% | · | -2.0% | -3.3%
Cc1ccc(NC(=O)CSc2n[nH]c(-c3ccco3)n2)cc1 | -5.5% | 1.6% | 31.9% | -3.5 | -0.8% | 0.8%
O=C1NC(=O)N(Cc2ccccc2F)C1=O | -23.9% | 22.4µM* | 11.7% | -17.5 | -37.2% | -13.8%
O=C1CN(c2ccccc2F)C(=O)CN1c1ccccc1F | -5.0% | 21.3%[59 µM] | 2.1% | · | -3.0% | -14.4%
CCN(CC)C(=O)CSc1nc2cc3c(cc2c(=O)n1CCCCCC(=O)NCCc1ccc(OC)c(OC)c1)OCO3 | · | 5.2%[59 µM] | 22.5% | · | -9.7% | -12.3%
O=C(c1cccs1)N1C[C@H](O)[C@@H](n2cc(C3CC3)nn2)C[C@@H]1c1ccccc1 | -11.2% | · | · | 4.9 | · | ·
O=C(O)C(Cc1ccccc1)N1C(=O)c2c(Cl)c(Cl)c(Cl)c(Cl)c2C1=O (stereo not drawn) | ? | · | -3.6% | -7.3 | · | 89.1µM*
Cc1ccc(Nc2nnc(C)c(=O)[nH]2)cc1 | -26.3% | 0.8% | -3.6% | -4.1 | -1.9% | 2.3%[11.4 µM]
SMILES | PLK1 PBD block | G9a inh | HP1b chromo inh | PI5P4Ka inh | BAZ2B block | JMJD2A Tudor
O=C(Nc1nnc([C@@H]2O[C@H](CO)[C@@H](O)[C@H]2O)s1)Nc1ccccc1C(F)(F)F | -5.2% | · | · | -8.5 | · | ·
CCOc1ccc(C2C=C(c3ccccc3)Nc3nnnn32)cc1 (stereo not drawn) | 0.8% | 50.1µM* | 64.6% | -0.5 | 7.1% | -7.2%
CCN(CC)c1ccc(NC(=O)c2cc(CN3CCCC3)on2)c(C)c1 | · | 14.1µM* | 14.0% | · | ? | ?
Clc1cccc(C2Nc3cccc4cccc(c34)N2)c1Cl | -5.0% | 23.8%[0.501 µM] | ? | -2.4 | 39.8µM* | 50.1µM*
C=CCn1c(O)c(C2=c3ccccc3=NC2=O)c2ccccc21 | 16.8µM* | 6.31µM* | ? | -12.9 | 6.31µM* | 10µM*
CC1(C)CC1C(=O)N/C(=C/CCCCSCC(N)C(=O)O)C(=O)O (stereo not drawn) | · | 1.0%[12.7 µM] | · | · | · | ·
O=C(NCCCn1ccnc1)c1sc2cc([N+](=O)[O-])ccc2c1Cl | -9.2% | · | · | -2.3 | · | ·
COc1ccc(OC)c(S(=O)(=O)NCc2ccc3c(c2)CCN3C(=O)c2cccc(C)c2)c1 | · | 5.1%[59 µM] | 21.1%[57 µM] | · | -10.9% | -14.3%
O=C(Nc1ccccc1O)c1cc(S(=O)(=O)N2CCCC2)ccc1Cl | · | -1.1%[59 µM] | 5.1% | · | ? | -19.9%
CCN1CCN(c2ccc(S(=O)(=O)N3CCCCC3)cc2NC(=O)c2ccc(F)cc2)CC1 | -3.6% | 10µM* | 19.4% | 1.5 | -6.0% | ?
O=C(O)[C@H](Cc1ccccc1)N1Cc2ccccc2C1=O | -3.0% | 79.4µM* | 14.1% | 0.2 | ? | -10.4%
CCOC(=O)C(=Cc1ccc(N(C)C)cc1)C(=O)c1ccccc1 | 3.9% | · | · | 8.1 | · | ·
COc1cccc(Cn2c(=O)cnc3cnc(N(C)C)nc32)c1 | · | 1.6%[0.501 µM] | · | · | · | ·
O=C1CCCCC/C1=N/Nc1ccc(OCc2ccccc2)cc1 | -2.4% | 31.6µM* | 14.4% | -3.2 | ? | ?
O=C(Nc1cc(S(=O)(=O)N2CCOCC2)ccc1N1CCOCC1)c1cccs1 | -6.3% | 13.6%[2.33 µM] | -20.8% | 0.3 | 0.0% | 89.1µM*
CCOC(=O)Nc1sc(=S)n(C)c1C | -22.7% | 12.6µM* | -7.2% | · | 8.8% | -8.6%
COc1ccc(CNc2nc3nc(C)c(Cl)c(=O)n3[nH]2)cc1 | -9.8% | 56.2µM* | 84.0% | -13.3 | -18.9% | -2.9%[11.4 µM]
Cc1ccc(NC(=O)Cc2nn(C)c(=O)c3ccccc23)cc1F | 2.99µM* | 8.2%[59 µM] | -5.8% | ? | -0.7% | 35.5µM*

Screening results from PubChem BioAssay.
